# Test results from PubChem BioAssay (NCATS).
# Values joined by “and” are separate entries in the source; they are usually repeats but may differ in a detail not shown here. Equal values may be shown once. A number with no mark means an inactive call. Results filed as inconclusive are left out. Entries that show only a call come without a potency. Active and inactive are the calls of the source. Unless noted, calls come from the whole dose curve; as a rule, active = well fitted curve in the direction sought with a large enough effect; inconclusive = small, poorly fitted or top-dose-only effect, or another doubt; inactive = no such curve, though single readings can be large; an effect the other way counts as inactive or inconclusive.
# Key:
# [1] = qHTS for compounds that reverse cellular toxicity of Amyloid beta (A-beta) peptide in yeast: LOPAC Validation Assay (AID 720559)
# Method in brief: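 OD600 growth readout after 48 hr at 30 C; A-beta-toxic yeast plus pinned compounds in medium. Normalization: DMSO = negative, equimolar FeCl3 + clioquinol = positive.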
# [2] = qHTS for Activators of Parkin Expression: LOPAC Validation Assay (NLuc Reporter) (AID 720572)
# Method in brief: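 Parkin promoter-driven FLuc/NLuc neuronal reporter cells; 24 h plating, 7-pt dose response, 24 h at 37 C/5% CO2; FLuc then NanoLuc reagent, 10 min each, luminescence; DMSO/positive control normalized.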
# [3] = qHTS assay for small molecule agonists of the antioxidant response element (ARE) signaling pathway measured by Nrf2-dependant transcriptional activity (AID 720636; active = well fitted curve in the direction sought with a large enough effect in the repeat runs; an effect the other way counts as inactive or inconclusive;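 note: HepG2 cells with an ARE-driven luciferase reporter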)
# Method in brief: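 Cells: ARE-luc HepG2 with Nrf2-responsive luciferase. Medium contained 1% dialyzed FBS. Compound exposure lasted 16 hr at 37 C and 5% CO2, followed by ONE-Glo luciferase detection.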
# [4] = qHTS assay for small molecule agonists of the antioxidant response element (ARE) signaling pathway measured by Nrf2-dependant transcriptional activity - cell viability counter screen (AID 720653; active = well fitted curve in the direction sought with a large enough effect in the repeat runs; an effect the other way counts as inactive or inconclusive); conditions: ARE-bla HepG2 viability, CellTiter-Glo ATP luminescence, 16 h; active compounds read low
# Method in brief: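 Cytotoxicity counter screen: intracellular ATP quantified by CellTiter-Glo luminescence in the same ARE-bla HepG2 plates, after 16 h compound exposure and a 2 h beta-lactamase substrate step.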
# [5] = molecular target: T1, Hexokinase-4 (Homo sapiens) + Glucokinase regulatory protein (Homo sapiens) (UniProt P35557+Q14397); test: qHTS assay for inhibitors of recombinant human GCK-GKRP interaction: Diaphorase-coupled assay (AID 743205)
# Method in brief: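 Resorufin fluorescence (525/590 nm), read each minute over 30 min, reports GCK activity coupled via G6PDH and diaphorase. Reaction: 10 nM GST-GCK, 10 nM FLAG-GKRP, 5 mM glucose, 0.4 mM ATP, 0.15 mM NADP+, 0.1 mM resazurin.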
# [6] = molecular target: T1, Hexokinase-4 (Homo sapiens) + Glucokinase regulatory protein (Homo sapiens); test: qHTS assay for inhibitors of recombinant human GCK-GKRP interaction: HTRF assay (AID 743207)
# Method in brief: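 HTRF read-out (ex 320 nm; 615/665 nm emission) after 60 min RT equilibration of 5 nM GST-GCK, 5 nM FLAG-GKRP, 2 uM S6P, compound and anti-FLAG/anti-GST detection antibodies; signal normalized between DMSO wells with and without GCK.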
# [7] = qHTS assay for cell viability of the p53RE-bla HCT-116 cell line (AID 743292); note: nearly all actives have a fitted effect of over 55% in size
# Method in brief: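 HCT-116 p53RE-bla cells seeded 4,000/well; 5 h at 37 C; compound (DMSO) added; 16 h at 37 C; CellTiter-Glo added, 30 min RT; luminescence read.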
# [8] = qHTS assay for measurement of the activity of small molecule inhibitors on Zika virus induced Caspase-3 activity in human iPSC derived neural progenitor cells (hNPCs) (AID 1224857); note: nearly all actives have a fitted effect of over 65% in size
# Method in brief: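 After overnight (16–20 h) culture at 350 cells/well, hNPCs get compound, then ZIKV 2 FFU/cell one hour later. Six hours on, Caspase-Glo 3/7 is added and luminescence measured.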
# [9] = qHTS assay for measurement of the activity of small molecule inhibitors on Zika virus induced Caspase-3 activity in human astrocytoma cells (AID 1224859)
# Method in brief: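 Inhibition of Zika-induced caspase-3/7 activity: SNB-19 cells, 1 h compound pretreatment, ZIKV 2 FFU/cell for 6 h at 37 C, Caspase-Glo luminescence read-out.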
# [10] = qHTS Assay for Identifying Gametocytocidal Compounds (AID 743244); note: potency is the fitted concentration of half-maximal effect;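 for max response: actives lower the fluorescent signal which means gametocytes are killed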; conditions: P. falciparum 3D7 stage III-V gametocytes, alamarBlue, 72 h; max response: active compounds read low
# Method in brief: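 Using 20,000 stage III–V 3D7 gametocytes per well, compounds were incubated 72 h under 37 °C/5% CO2. Viability was then assessed by 24 h alamarBlue reduction, measured fluorometrically at 525/598 nm.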
# T1 sequence (P35557 whole entry, looked up): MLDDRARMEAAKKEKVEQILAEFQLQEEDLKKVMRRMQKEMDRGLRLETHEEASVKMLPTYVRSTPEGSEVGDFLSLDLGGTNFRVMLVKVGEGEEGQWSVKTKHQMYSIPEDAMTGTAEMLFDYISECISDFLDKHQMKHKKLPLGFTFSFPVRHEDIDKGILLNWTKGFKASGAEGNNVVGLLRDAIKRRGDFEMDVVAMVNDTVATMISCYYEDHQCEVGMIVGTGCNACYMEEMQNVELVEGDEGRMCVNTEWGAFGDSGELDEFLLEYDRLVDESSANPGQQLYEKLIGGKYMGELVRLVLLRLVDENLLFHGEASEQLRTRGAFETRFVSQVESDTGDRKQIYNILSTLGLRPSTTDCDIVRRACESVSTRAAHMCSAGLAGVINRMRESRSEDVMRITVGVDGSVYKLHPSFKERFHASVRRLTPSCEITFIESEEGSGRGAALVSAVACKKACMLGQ
# T1 sequence (Q14397 whole entry, looked up): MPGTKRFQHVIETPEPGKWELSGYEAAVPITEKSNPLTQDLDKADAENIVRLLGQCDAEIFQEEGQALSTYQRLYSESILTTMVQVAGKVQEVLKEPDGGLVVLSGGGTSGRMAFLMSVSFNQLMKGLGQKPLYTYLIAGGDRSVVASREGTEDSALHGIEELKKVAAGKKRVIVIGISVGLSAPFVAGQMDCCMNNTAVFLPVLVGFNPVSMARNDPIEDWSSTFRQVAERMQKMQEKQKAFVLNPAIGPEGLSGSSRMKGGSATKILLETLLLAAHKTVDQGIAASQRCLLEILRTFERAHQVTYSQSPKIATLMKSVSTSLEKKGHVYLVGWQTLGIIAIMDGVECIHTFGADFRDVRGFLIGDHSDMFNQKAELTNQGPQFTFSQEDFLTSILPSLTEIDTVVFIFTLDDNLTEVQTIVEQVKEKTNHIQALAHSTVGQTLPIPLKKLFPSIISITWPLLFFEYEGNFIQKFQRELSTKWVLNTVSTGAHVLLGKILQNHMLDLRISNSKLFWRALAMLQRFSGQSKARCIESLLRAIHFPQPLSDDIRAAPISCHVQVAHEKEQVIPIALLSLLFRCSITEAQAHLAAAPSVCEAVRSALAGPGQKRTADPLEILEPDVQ
structure (smiles),measurement,setting,value
C[C@]12CC[C@@H]3c4ccc(O)cc4CC[C@H]3[C@@H]1CC[C@@H]2O,outcome,[1],inactive
same,outcome,[2],inactive
same,Potency,[3],inactive
same,max response,[4],-2.14%
same,outcome,[5],inactive
same,outcome,[6],inactive
same,outcome,[7],inactive
same,outcome,[8],inactive
same,outcome,[9],inactive
CC(C)COC(=O)OCN1C(=O)CN(CCN2CC(=O)N(COC(=O)OCC(C)C)C(=O)C2)CC1=O,outcome,[1],inactive
same,outcome,[2],inactive
same,outcome,[5],inactive
same,outcome,[6],inactive
same,outcome,[8],inactive
same,outcome,[9],inactive
COc1cc(NS(C)(=O)=O)ccc1Nc1c2ccccc2nc2ccccc12,outcome,[1],inactive
same,outcome,[2],inactive
same,outcome,[5],inactive
same,outcome,[6],inactive
same,Potency,[10],6.31 µM (active)
same,outcome,[8],inactive
same,outcome,[9],inactive
C1CCc2nnnn2CC1,outcome,[1],inactive
same,outcome,[2],inactive
same,outcome,[5],inactive
same,outcome,[6],inactive
same,max response,[10],-4.71%
same,outcome,[8],inactive
same,outcome,[9],inactive
O=C1OC2(c3ccc(O)cc3Oc3cc(O)ccc32)c2ccccc21,outcome,[8],inactive
same,outcome,[9],inactive
CCCCOc1ccc(C(=O)CCN2CCCCC2)cc1,outcome,[8],inactive
same,outcome,[9],inactive
O=C1[C@H]2CCCC[C@H]2C(=O)N1CCCCN1CCN(c2nsc3ccccc23)CC1,outcome,[8],inactive
same,outcome,[9],inactive
CC(CCc1ccccc1)NCC(O)c1ccc(O)c(C(N)=O)c1 (stereo not drawn),outcome,[1],inactive
same,outcome,[2],inactive
same,outcome,[5],inactive
same,outcome,[6],inactive
same,max response,[10],16.8%
same,outcome,[8],inactive
same,outcome,[9],inactive
C[N+]1(CCCCC[N+]2(C)CCCC2)CCCC1,outcome,[1],inactive
same,outcome,[2],inactive
same,outcome,[5],inactive
same,outcome,[6],inactive
same,max response,[10],12.3% and 19.3%
same,outcome,[8],inactive
same,outcome,[9],inactive
Cc1ccc(O)c2ncccc12,outcome,[8],inactive
same,outcome,[9],inactive
CC1(C)OC[C@@H](COC(=O)CCc2ccc(OC[C@@H](O)CNCCNC(=O)N3CCOCC3)cc2)O1,outcome,[8],inactive
same,outcome,[9],inactive
